# In PubChem BioAssay:
# Unmarked numbers belong to inactive results. For some assays here: Entries with a potency or affinity are not part of this list. Active and inactive are the calls of the source. Unless noted, the rule behind the calls is not given here.
# Columns and labels:
# [1] = antimalarial activity against Dd2 strain (AID 2302;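 active = growth inhibition above 50% at the single 2 µM test dose, taken to imply half-maximal potency below 2 µM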;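 note: 0% = DMSO untreated growth and 100% = chloroquine plus artemisinin killed control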); settings: P. falciparum Dd2 in RBCs, LDH growth readout, 72 h; at 2 µM; stronger effect = higher value
# [2] = human hepatoma cell viability loss – ATP luminescence, cytotoxicity control for P. falciparum antimalarial project, primary screen (AID 2303;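 active = inhibition above 50%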;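 note: 0% = DMSO wells and 100% = digitonin-killed cells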); settings: HepG2 viability, 24-48 h, at 10 µM, stronger effect = higher value
# [3] = target: L-lactate dehydrogenase (Plasmodium falciparum (isolate CDC / Honduras)) (UniProt Q27743); experiment: PfLDH activity inhibition – cell lysate, 3D7 strain, counter-screen for P. falciparum growth inhibition project (AID 2304);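 note: 0% = vehicle and 100% = reference inhibitor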; settings: P. falciparum 3D7 crude extract, LDH APAD/NBT absorbance; at 2 µM; stronger effect = higher value
# [4] = inhibition of 3D7 malaria parasite growth – strain 3D7 (AID 2306);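 note: 0% = DMSO wells and 100% = chloroquine plus artemisinin control wells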; settings: P. falciparum 3D7 erythrocytic growth, LDH absorbance, 72 h; at 2 µM; stronger effect = higher value
# [5] = target: Calcium-dependent protein kinase 1 (Plasmodium falciparum (isolate 3D7)) (UniProt P62344); experiment: PfCDPK1 kinase inhibitors, biochemical, TCAMS library (AID 1159585; cut-off not given, nearly all actives have IC50 up to about 0.98 µM;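 note: inhibitors leave more ATP so luminescence rises with inhibition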); settings: recombinant PfCDPK1, Kinase-Glo ATP depletion luminescence
# [6] = target: Plasmodium falciparum protein kinase 6 (PK6, PF3D7_1337100) (UniProt Q8IDW1); experiment: PfPK6 kinase inhibitors, biochemical, TCAMS library (AID 1159586); settings: recombinant PfPK6, Kinase-Glo ATP depletion luminescence
# [7] = target: Protein kinase 7 (PK7), Plasmodium falciparum 3D7 (PF3D7_0213400) (UniProt Q7YTF7); experiment: inhibition of Plasmodium PK7 catalytic activity – biochemical, TCAMS antimalarial set, Kinase-Glo luminescence (AID 1159587); settings: recombinant PfPK7, Kinase-Glo ATP depletion luminescence
# [8] = target: Calcium-dependent protein kinase 4 (Plasmodium falciparum (isolate 3D7)) (UniProt Q8IBS5); experiment: PfCDPK4 kinase inhibitors, biochemical, TCAMS library (AID 1159588; cut-off not given, nearly all actives have IC50 up to about 0.91 µM); settings: recombinant PfCDPK4, Kinase-Glo ATP depletion luminescence
# Chain of Calcium-dependent protein kinase 4 (Plasmodium falciparum (isolate 3D7)) (Q8IBS5 whole entry, looked up): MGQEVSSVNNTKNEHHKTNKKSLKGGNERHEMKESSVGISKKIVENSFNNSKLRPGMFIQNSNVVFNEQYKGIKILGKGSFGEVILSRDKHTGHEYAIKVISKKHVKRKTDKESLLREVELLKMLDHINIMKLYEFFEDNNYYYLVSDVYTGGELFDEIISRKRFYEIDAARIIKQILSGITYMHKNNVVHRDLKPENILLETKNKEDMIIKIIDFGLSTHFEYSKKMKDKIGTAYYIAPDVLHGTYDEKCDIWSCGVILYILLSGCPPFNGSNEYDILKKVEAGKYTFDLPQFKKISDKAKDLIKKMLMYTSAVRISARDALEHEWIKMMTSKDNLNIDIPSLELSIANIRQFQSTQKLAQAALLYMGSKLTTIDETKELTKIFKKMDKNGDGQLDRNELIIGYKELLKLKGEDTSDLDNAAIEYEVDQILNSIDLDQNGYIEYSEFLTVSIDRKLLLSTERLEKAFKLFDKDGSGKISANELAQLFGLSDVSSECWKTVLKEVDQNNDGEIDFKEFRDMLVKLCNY
# Chain of Calcium-dependent protein kinase 1 (Plasmodium falciparum (isolate 3D7)) (P62344 whole entry, looked up): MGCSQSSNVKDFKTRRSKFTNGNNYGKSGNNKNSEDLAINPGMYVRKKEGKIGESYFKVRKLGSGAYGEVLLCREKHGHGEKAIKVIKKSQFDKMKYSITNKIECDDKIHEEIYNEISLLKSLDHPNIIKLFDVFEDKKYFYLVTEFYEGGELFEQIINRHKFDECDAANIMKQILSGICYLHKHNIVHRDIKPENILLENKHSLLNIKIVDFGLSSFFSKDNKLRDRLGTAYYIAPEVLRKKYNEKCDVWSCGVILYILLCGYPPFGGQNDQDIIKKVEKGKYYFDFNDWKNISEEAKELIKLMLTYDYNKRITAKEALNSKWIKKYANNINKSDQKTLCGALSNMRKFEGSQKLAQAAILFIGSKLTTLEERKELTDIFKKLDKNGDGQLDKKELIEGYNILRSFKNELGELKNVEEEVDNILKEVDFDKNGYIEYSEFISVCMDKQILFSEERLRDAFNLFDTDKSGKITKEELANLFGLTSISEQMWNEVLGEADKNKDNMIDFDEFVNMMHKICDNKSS
# Chain of Plasmodium falciparum protein kinase 6 (PK6, PF3D7_1337100) (Q8IDW1 1-305): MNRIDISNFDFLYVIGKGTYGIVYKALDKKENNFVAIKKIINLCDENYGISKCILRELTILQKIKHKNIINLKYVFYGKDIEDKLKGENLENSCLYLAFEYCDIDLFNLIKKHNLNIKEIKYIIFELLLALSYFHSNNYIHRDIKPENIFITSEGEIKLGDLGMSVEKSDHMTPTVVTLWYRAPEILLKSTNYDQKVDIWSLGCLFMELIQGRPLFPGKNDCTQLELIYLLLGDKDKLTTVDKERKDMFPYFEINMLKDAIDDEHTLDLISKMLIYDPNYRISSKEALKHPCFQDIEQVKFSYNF
# Chain of Protein kinase 7 (PK7), Plasmodium falciparum 3D7 (PF3D7_0213400) (Q7YTF7 1-343): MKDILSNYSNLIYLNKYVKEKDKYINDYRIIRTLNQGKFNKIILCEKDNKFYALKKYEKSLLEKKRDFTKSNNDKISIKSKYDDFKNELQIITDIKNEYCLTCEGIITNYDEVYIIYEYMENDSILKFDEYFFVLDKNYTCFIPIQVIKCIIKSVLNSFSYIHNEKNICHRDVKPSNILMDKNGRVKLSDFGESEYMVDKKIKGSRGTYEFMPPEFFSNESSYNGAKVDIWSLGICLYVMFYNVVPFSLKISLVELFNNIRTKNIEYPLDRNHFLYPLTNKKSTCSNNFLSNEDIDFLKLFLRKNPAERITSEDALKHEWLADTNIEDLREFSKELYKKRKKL
# Chain of L-lactate dehydrogenase (Plasmodium falciparum (isolate CDC / Honduras)) (Q27743 whole entry, looked up): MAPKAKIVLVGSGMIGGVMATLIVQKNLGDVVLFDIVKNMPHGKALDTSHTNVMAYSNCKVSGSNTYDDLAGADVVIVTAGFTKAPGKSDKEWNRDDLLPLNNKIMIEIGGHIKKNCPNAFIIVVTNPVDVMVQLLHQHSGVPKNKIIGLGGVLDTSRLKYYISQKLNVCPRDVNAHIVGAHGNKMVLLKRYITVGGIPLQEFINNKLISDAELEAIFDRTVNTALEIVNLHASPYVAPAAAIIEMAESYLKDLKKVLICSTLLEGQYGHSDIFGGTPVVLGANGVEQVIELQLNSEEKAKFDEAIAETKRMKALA
Structure (SMILES),growth inhibition [1],inhibition [2],inhibition [3] [%],growth inhibition [4],outcome [5],outcome [6],outcome [7],outcome [8]
CCOc1ccc(C(Cc2ccccc2)NC(=O)c2cccnc2)cc1OCC (stereo not given),98% (active),-21%,5,100% (active),inactive,inactive,inactive,inactive
N#Cc1ccc(C(=O)Nc2ccc(Cl)c(N3CCN(CCc4ccccc4)CC3)c2)cc1,35%,5%,5,90% (active),inactive,inactive,inactive,inactive
CCCc1cc(=O)[nH]c(-n2nc(C)cc2NC(=O)c2cc3ccccc3o2)n1,63% (active),39%,-2,90% (active),inactive,inactive,inactive,inactive
Cc1ccc(-n2ncc(C(=O)Nc3cc(Cl)cc(Cl)c3)c2C2CCNCC2)cc1C,77% (active),65% (active),-7,100% (active),inactive,inactive,inactive,inactive
COc1ccc(C(=O)[C@H]2C[C@@H]2CN(C)CCC(O)c2ccc(Cl)c(Cl)c2)cc1 (stereo not given in full),86% (active),24%,-8,94% (active),inactive,inactive,inactive,inactive
C=CCc1c(C(=O)NCC23CC4CC(CC(C4)C2)C3)[nH]c2ccccc2c1=O,79% (active),40%,2,86% (active),inactive,inactive,inactive,inactive
COc1ccc(-c2cc(C(=O)N[C@@H](CC3CCCCC3)C(=O)NC3CCCc4ccccc43)ccc2O)cc1 (stereo not given in full),97% (active),7%,-1,98% (active),inactive,inactive,inactive,inactive
CS(=O)(=O)CCNCc1cccc(-c2cc3c(Nc4ccc(OCc5cccc(F)c5)c(Cl)c4)ncnc3s2)c1,97% (active),5%,1,101% (active),inactive,inactive,inactive,inactive
COc1cc(C(=O)N2CCOC(CCN3CCc4c(c5ccccc5n4C)C3)(c3ccc(Cl)c(Cl)c3)C2)cc(OC)c1OC (stereo not given),68% (active),16%,-4,87% (active),inactive,inactive,inactive,inactive
COc1cccc2c(NN=Cc3ccc([N+](=O)[O-])cc3)ccnc12,16%,25%,-3,92% (active),inactive,inactive,inactive,inactive
O=[N+]([O-])c1ccc(C(O)CNCCc2ccccc2)cc1OCc1ccccc1 (stereo not given),67% (active),-6%,-1,94% (active),inactive,inactive,inactive,inactive
Cc1cccc2[nH]c(-c3cccc(-c4cccc(NC(=O)Nc5ccc(F)c(F)c5F)c4)c3)nc12,99% (active),32%,4,100% (active),inactive,inactive,inactive,inactive
CCc1c(CCNCCCCCCNC(C)(C)Cc2ccc3c(c2CC)OCO3)ccc(OC)c1OC,50% (active),100% (active),-1,101% (active),inactive,inactive,inactive,inactive
O=C(c1cc(-c2ccco2)[nH]n1)N1CCN(S(=O)(=O)c2ccc(Cl)cc2)CC1,95% (active),-5%,2,96% (active),inactive,inactive,inactive,inactive
Cc1cc(F)ccc1-c1nc(NCC(O)CNCCc2ccccc2)nc2c1ccc(=O)n2-c1c(F)cccc1F (stereo not given),100% (active),25%,-5,100% (active),inactive,inactive,inactive,inactive
CC(C)[C@H](NC(=O)c1ccc(O)c(-c2cccc(C(F)(F)F)c2)c1)C(=O)NCCN1CCCCC1,29%,3%,2,99% (active),inactive,inactive,inactive,inactive
CC1(C)CCCN(c2ncc(-c3cccc(CNCc4ccccc4O)c3)cn2)C1,82% (active),35%,-4,96% (active),inactive,inactive,inactive,inactive
CC(CN1CCN(C)CC1)C(=O)Nc1ccc(-c2ccc(-c3nc4ccccc4[nH]3)s2)cc1 (stereo not given),79% (active),5%,4,100% (active),inactive,inactive,inactive,inactive
CCC(NC(=O)c1ccccc1NC(=O)c1ccc(C)cc1)C(=O)OC (stereo not given),86% (active),-4%,3,95% (active),inactive,inactive,inactive,inactive
Cn1c(=N)cc(-c2ccc(Br)cc2)c2c(=O)[nH]c(N)nc21,57% (active),5%,1,80% (active),inactive,inactive,inactive,inactive

Structure (SMILES),growth inhibition [1],inhibition [2],inhibition [3] [%],growth inhibition [4],outcome [5],outcome [6],outcome [7],outcome [8]
NC1CCN(c2nc(NCCCc3ccc(O)cc3)nc(NCc3ccccc3-c3ccc(C(F)(F)F)cc3)n2)CC1,88% (active),15%,1,101% (active),inactive,inactive,inactive,inactive
O=c1nc(C=Cc2ccc(Br)cc2)oc2ccccc12,66% (active),-8%,-1,97% (active),inactive,inactive,inactive,inactive
CC1(C)[C@H]2CC[C@]1(C)CN(CC(O)Cn1c3ccccc3c3cc(I)ccc31)C2 (stereo not given in full),82% (active),-7%,1,94% (active),inactive,inactive,inactive,inactive
CCCN(CCC)C(=O)c1cc(-c2cccc(C)c2)nc2ccccc12,59% (active),17%,-6,86% (active),inactive,inactive,inactive,inactive
CN1CCC(C(=O)N(Cc2ccc(-c3ccc(CNCCc4ccccc4)cn3)cc2)Cc2cccc(F)c2)CC1,80% (active),30%,-4,90% (active),inactive,inactive,inactive,inactive
CCCNc1nc(NCc2c(C)cccc2C)nc(NC(C)(C)C)n1,89% (active),15%,2,91% (active),inactive,inactive,inactive,inactive
Cc1ccccc1C1CCN(C2CCC(NC(=O)c3ccc4c(c3)-c3nocc3C(C)O4)CC2)CC1 (stereo not given),37%,68% (active),4,88% (active),inactive,inactive,inactive,inactive
CCc1ccc(C2CCN(CCCCNC(=O)c3ccc(NC(=O)c4ccc(Cl)cc4)cc3)CC2)c(OCCO)c1,100% (active),94% (active),-3,98% (active),inactive,inactive,inactive,inactive
COc1ccc(CCN(C)CCCCNC(=O)c2ccc(NC(=O)c3ccc(Cl)cc3)cc2)c(OC)c1,0%,12%,4,87% (active),inactive,inactive,inactive,inactive
CCOC(=O)c1cn(CC)c2cc(O[C@H]3CCN(C(=O)OC(C)(C)C)C3)ccc2c1=O,75% (active),9%,-1,98% (active),inactive,inactive,inactive,inactive
O=S(=O)(NC1CCN(c2ccnc3ccccc23)C1)c1ccc(OC(F)(F)F)cc1 (stereo not given),-1%,34%,5,88% (active),inactive,inactive,inactive,inactive
CC[C@H]1CN(CCCn2c3ccccc3c3ccccc32)[C@@H](CC)CN1,-3%,69% (active),-6,89% (active),inactive,inactive,inactive,inactive
Cc1nc(N)nc(N)c1OCCCOc1ccccc1Br,96% (active),57% (active),-3,94% (active),inactive,inactive,inactive,inactive
C=CCN(c1ccc(OC)cc1)S(=O)(=O)c1ccc(Cl)c(C(=O)Nc2cccc(C#N)c2)c1,73% (active),6%,6,96% (active),inactive,inactive,inactive,inactive
COc1ccc(CNC(=O)c2cnc3c(O)cccc3c2Nc2cccc(NC(=O)c3ccc(Cl)c(Cl)c3)c2)cc1,89% (active),54% (active),4,96% (active),inactive,inactive,inactive,inactive
O=C(Nc1cccc([N+](=O)[O-])c1)Nc1ccc(Cl)c(C(F)(F)F)c1,87% (active),15%,6,96% (active),inactive,inactive,inactive,inactive
CCOC(=O)c1ccc(NC(=O)c2ccccc2C(=O)O)cc1,0%,2%,-3,92% (active),inactive,inactive,inactive,inactive
COc1ccccc1C1CCN(C2CCC(NC(=O)/C=C/c3cc(F)c(F)cc3F)CC2)CC1 (stereo not given),0%,39%,-5,85% (active),inactive,inactive,inactive,inactive
CCCCC(=O)Nc1ccc(Nc2nc(C)cc(N3CCCC3)n2)cc1,67% (active),38%,4,101% (active),inactive,inactive,inactive,inactive
O=C1c2ccccc2C(=O)N1CCOc1c(Br)cc(Br)cc1CNCCCNc1cc(=O)c2ccccc2[nH]1,12%,10%,-6,92% (active),inactive,inactive,inactive,inactive
